Screening data from PubChem.
MmCpn inh = M. maripaludis TRiC chaperonin inhibition; hit rate 0.031% among 330,000; purified Mm-Cpn ATPase, ADP Transcreener TR-FRET; Potency, µM (titrated, usually from 76.9 µM), most hits filed as inhibitors; note: nearly all actives have a fitted effect of over 80% in size
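Purified archaeal Mm-CPN (25nM final) preincubated 10 min at 37degC with compound, then 10uM ATP for 30 min at 37degC; ADP measured by HTRF Transcreener TR-FRET; buffer 30 mM TRIS pH 7.4, 100mM KCl, 5mM MgCl2, 1mM DTT.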
aSyn yeast inh = alpha-synuclein toxicity inhibition in yeast; Yeast expressing alpha-synuclein, growth rescue, BacTiter-Glo, 24 h; Potency, µM (doses to about 46.1 µM), usual class: activators; hit rate 0.14% among 370,000; AID 652106; note: nearly all actives have a fitted effect of over 65% in size
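Galactose-induced alpha-syn yeast (OD600=0.02, raffinose-pregrown) + pinned cpd, 24 hr, 30 deg C; growth by BacTiter-Glo luminescence. Growth restoration scores as activation.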
FUS yeast rescue = rescues growth of FUS-expressing yeast; S. cerevisiae FUS-expressing, growth rescue, OD600, 24 h; Potency, µM (top dose mostly 76.6 µM), actives largely listed as activators; hit rate 0.24% among 390,000; AID 1347120; note: nearly all actives have a fitted effect of over 55% in size
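Yeast FUS proteinopathy model; galactose-induced FUS (2%), starting OD 0.005. Cpds in dilution series, 24hr, 30C, 99% humidity. Abs 600 nm growth. Pos ctrl CP55940 (top 92uM final); neg ctrl DMSO.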
TDP-43 yeast inh = inhibitors of TDP-43 toxicity in yeast. TDP-43 expressing yeast growth rescue, BacTiter-Glo, 24 h. Potency, µM (series often up to 46.1 µM), actives largely listed as activators. hit rate 1.8% among 410,000. AID 652104; note: nearly all actives have a fitted effect of over 50% in size
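Cell-based yeast growth screen: TDP-43 expression induced in galactose, inoculum OD600=0.02 after raffinose pregrowth to mid-log. Read-out BacTiter-Glo luminescence at 24 hr, 30 deg C; inhibition of toxicity seen as signal increase.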
Abeta rescue = compounds reversing amyloid beta toxicity in yeast; yeast expressing A-beta42, growth rescue, OD600, 48 h; response scale: 0% DMSO, 100% iron-clioquinol control; Potency, µM (series often up to 46.1 µM), usual class: activators; hit rate 0.063% among 410,000; note: nearly all actives have a fitted effect of over 55% in size
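Growth rescue measured by 600 nm absorbance after 48 h yeast culture at 30 C with compound. Values normalized between DMSO and an equimolar ferric chloride plus clioquinol control.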
ClpP mod = qHTS Assay for Activators of ClpP; ATP-dependent Clp protease proteolytic subunit (Bacillus subtilis (strain 168)), P80244; purified B. subtilis ClpP, FRET peptide cleavage, 20 min; Potency, µM (highest dose often 57.5 µM); hit rate 1.9% among 340,000; AID 651965, 2013; active = well fitted falling curve with a large enough effect; inconclusive = small, poorly fitted or top-dose-only effect; inactive = no such curve, though single readings can be large or run the other way; note: the source files actives as falling curves though it sought activators and does not explain the sign; nearly all actives have a fitted effect of over 65% in size
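ClpP 10 microg/mL final, pH 8 Tris/KCl buffer with BSA, glycerol, Tween-20; compound pinned in; FRET-FV substrate; RT 20 min; Ex320/Em430; ΔFRET vs ADEP 5.8 microM, DMSO, no enzyme.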
Hits are given with their value; . = inactive; ? = inconclusive; / = not tested or not shown; [ ] = remark or other dose. Compounds with a hit are over-represented: about 3.6% of the library has one in this group of screens. Unless noted, calls come from the whole dose curve; as a rule, active = well fitted curve in the direction sought with a large enough effect; inconclusive = small, poorly fitted or top-dose-only effect, or another doubt; inactive = no such curve, though single readings can be large; an effect the other way counts as inactive or inconclusive.

SMILES	MmCpn inh	aSyn yeast inh	FUS yeast rescue	TDP-43 yeast inh	Abeta rescue	ClpP mod
Cc1cc(/C=C/C(=O)O)c(C)n1-c1ccc(Cl)cc1	.	10µM	.	?	.	.
CC(=O)c1cc(C(=O)c2ccccc2)sc1Nc1ccccc1	.	.	.	35.5µM	.	.
COc1ccc(-n2cc(C(=O)NCCc3cc(OC)ccc3OC)c3ccccc3c2=O)cc1	/	/	.	.	.	.
COc1ccc(/C=C/C(=O)OCC(=O)c2c(N)n(C)c(=O)n(C)c2=O)cc1	.	.	.	.	.	.
N#Cc1ccc(NC(=S)NC(=O)C2CC2)cc1	/	?	.	13µM	.	.
Cc1cc(N2CCCCC2)nc2ccc(NC(=O)CCC(=O)NCCC(C)C)cc12	.	.	.	.	.	16µM
O=c1[nH]c2ccc(Br)cc2c(-c2ccccc2)c1N1CCOCC1	.	.	.	.	.	.
COc1c(C)cc(Br)cc1C(=O)Nc1cccc(NC(=O)c2ccco2)c1	.	.	/	?	.	28.2µM
Cc1cc(C)n(-c2nc(NCC(C)O)c3c4c(sc3n2)CCCC4)n1 (centres undefined)	.	.	.	?	.	32µM
CCCN1C(=O)/C(=C/c2ccc3c(c2)OCO3)NC1=S	.	.	.	14.1µM	?	.
Cc1ccc(C(=O)N2CCN(S(=O)(=O)c3ccccc3[N+](=O)[O-])CC2)o1	.	.	.	.	.	.
CC1=C(C(=O)N2CCOCC2)CC(CC(=O)NC2CCCCC2)C(=O)N1Cc1ccc(C(C)(C)C)cc1 (centres undefined)	/	3.55µM	.	?	.	.
COc1ccc(OC)c2c1CCC2=O	.	.	.	.	.	31.6µM
Cc1cccc(N2CCN(c3nc4ccc(C)cc4n4cnnc34)CC2C)c1 (centres undefined)	/	/	.	35.5µM	.	31.6µM
CCN(CC)CCNC(=O)c1ccccc1N	.	.	.	.	.	10µM
COc1ccc(CSc2ncnc3sccc23)cc1F	.	.	.	13µM	.	.
Cc1ccc(C)c2sc(N3CCN(C(=O)C(C)(C)C)CC3)nc12	/	/	.	35µM	.	.
CC1(C)CC(=O)c2sc(NC(=O)CN3CCCCC3)nc2C1	.	.	.	.	.	16µM
COc1ccc(C(C#N)=Cc2ccc(OC)c(OC)c2)cc1	/	.	.	?	.	.
CCOc1ccc(CCN2C(=S)N([C@@H](Cc3ccccc3)CN3CCCC3CN3C(=S)NC[C@@H]3Cc3ccccc3)C[C@@H]2Cc2ccc(O)cc2)cc1 (some centres undefined)	/	.	11µM	.	.	.
O=C(Cc1c(F)c(F)c(F)c(F)c1F)Nc1nc(-c2ccccc2)cs1	.	.	.	20µM	.	.
Cc1noc(C)c1-c1ccc(C(=O)NCCN2CCOCC2)c2occc12	/	.	.	.	.	.
CCN1CCOC(CC(=O)Nc2cccc([N+](=O)[O-])c2)C1=O (centres undefined)	.	?	.	?	.	/
CC(C)[C@H](NC(=O)c1ccccc1Cl)C(=O)OCc1cc([N+](=O)[O-])cc2c1OCOC2	.	.	/	.	.	22.4µM
COc1ccc(/C=N/N=C2/NC(=O)C(CC(=O)NC(C)C)S2)cc1 (centres undefined)	.	.	.	.	.	14.1µM
SMILES	MmCpn inh	aSyn yeast inh	FUS yeast rescue	TDP-43 yeast inh	Abeta rescue	ClpP mod
O=C(Nc1c(C(=O)O)[nH]c2ccccc12)NC1CCCCC1	.	.	.	.	.	7.9µM
Cc1ccc(N2C(=O)CS(=O)(=O)C23C(=O)N(Cc2ccccc2C)c2ccccc23)cc1Cl (centres undefined)	/	.	.	.	.	.
CCC(=O)N1c2ccc(S(=O)(=O)N3CCN(c4ccccc4Cl)CC3)cc2CC1C (centres undefined)	.	.	?	35µM	.	.
COC(=O)c1ccc(OCC2c3cc(OC)c(OC)cc3CCN2C(=O)Cc2ccccc2)cc1 (centres undefined)	/	.	?	20µM	.	.
Cc1cc(C)c(NC(=O)Cn2c(=O)oc3cc(S(=O)(=O)N4CCCCCC4)ccc32)c(C)c1	/	/	.	.	.	.
CC(=O)c1cccc(S(=O)(=O)Nc2ccc3nc(C)sc3c2)c1	?	.	.	.	.	.
CSc1ccc(CNC(=O)CCn2c(=O)c3cccn3c3ccc(F)cc32)cc1	/	/	?	.	.	?
Cc1cc(C)c(NS(=O)(=O)c2cc(-c3cnc(C4CC4)o3)ccc2C)c(C)c1	/	/	.	.	.	.
CC(=O)Oc1ccc2oc(C)c(C(=O)N3CCOCC3)c2c1	.	.	.	.	.	.
CC(C)c1nnc(NC(=O)c2nc(S(=O)(=O)Cc3ccccc3F)ncc2Cl)s1	.	.	.	28µM	.	.
O=C(c1cc(-c2cccs2)on1)N1CCN(c2ccc(F)cc2)CC1	?	.	.	.	.	.
Brc1c(CSc2nc3ccccc3o2)nc2ncccn12	?	.	.	13µM	.	25µM
C=C1C2(C(=O)Nc3nccs3)CCC(C2)C1(C)C (centres undefined)	.	.	.	13µM	?	.
Cc1ccc(NC(=O)CSc2nnc(-c3cccnc3)n2Cc2ccco2)cc1C	/	/	.	/	/	/
CC(=O)Nc1c(-c2ccc(F)cc2)nc2ncccn12	/	/	.	/	/	/
CCN(CC)C(=O)CSc1nc(-c2ccc(C)cc2)nc2c1Cc1c(CO)cnc(C)c1O2	/	/	.	.	.	.
COc1cc(NC(=O)CC2C(=O)OCCN2Cc2ccccc2)cc(OC)c1 (centres undefined)	/	/	.	25µM	.	.
Cc1cc(C)nc(/N=C(\N)Nc2ccc(C)c([N+](=O)[O-])c2)n1	.	.	.	.	.	.
CCC(=O)Nc1c(-c2ccc(OC)cc2)c(=O)c2ccccc2n1C	.	.	.	.	.	35.5µM
CC1=C(C(=O)Nc2ccc(Cl)cc2)C(c2ccccc2)n2ncc(C(=O)Nc3ccccc3)c2N1 (centres undefined)	/	/	.	.	.	.
COCc1cc(OC)nc(-c2csc(C)n2)n1	.	.	.	.	16µM	.
N#Cc1cc(C(=O)c2ccccc2O)cn(-c2ccc(Cl)cc2)c1=O	.	.	.	.	.	/
CCc1ccc(OCCNC(=O)c2ccccc2SCc2ccccc2)cc1	.	.	.	.	.	28µM
O=C(COC(=O)/C=C/c1ccco1)NCc1ccc2c(c1)OCO2	.	.	.	16µM	.	/
